In PubChem BioAssay:
Activity calls are given as the source filed them.

What was measured:
[1] = optical density shifts of acrAB sulA E. coli – strain DRC41, OD650, 48 h, E. coli filamentation inducer project, primary screen (AID 1152); conditions: higher = more signal, called active from +8 up or from −8 down;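 also: E. coli MC1000 strain DRC41 lacking acrAB efflux pump and sulA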
[2] = probe aLefty1 binding on compound microarray – biochemical, small-molecule microarray, 635/667 nm fluorescence, primary screen (AID 1153); conditions: higher = more signal;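 also: score merges spot fluorescence with signal-to-noise ratio from the scanned slide images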
[3] = plasmodial surface anion channel blockers, osmotic lysis – cell-based, P. falciparum Indochina, OD700, 1 h, primary screen (AID 1154); conditions: P. falciparum Indochina infected RBC osmotic lysis, higher = more signal, called active from +8 up or from −8 down
[4] = plasmodial surface anion channel blockers, osmotic lysis – cell-based, P. falciparum Indochina, OD700, 2 h, primary screen (AID 1155);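 also: lysis reports solute entry through the parasite surface anion channel PSAC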; conditions: P. falciparum Indochina infected erythrocytes, higher = more signal, called active from +8 up or from −8 down
[5] = changes in parasitized red cell lysis, either direction – P. falciparum Indochina, OD700, 3 h, PSAC antagonist project, primary screen (AID 1156); conditions: P. falciparum-infected erythrocytes, osmotic lysis, higher = more signal, called active from +8 up or from −8 down
[6] = plasmodial surface anion channel blockers, osmotic lysis – cell-based, P. falciparum Indochina, OD700, 18 h, primary screen (AID 1157); conditions: P. falciparum Indochina infected erythrocytes, osmotic lysis OD700, 18 h; higher = more signal, called active from +8 up or from −8 down
[7] = S6 kinase pathway phospho-S6 level changes – cell-based, A549, cytoblot, luminescence, serum-stimulated, primary screen (AID 1158); conditions: 5 h, higher = more signal;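 also: serum-stimulated A549 lung adenocarcinoma cells; signal is phosphorylated S6 detected by cytoblot immunostaining with HRP secondary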
[8] = target: NADPH oxidase 2 (Homo sapiens) (UniProt P04839); test: compounds shifting NOX2 Amplex Red fluorescence – cell-based, HEK293-NOX2, PMA-stimulated, NOX inhibitor project, primary screen (AID 1159); conditions: 45 min, higher = more signal, called active from +8 up or from −8 down; also: test concentration not given here
Chain of NADPH oxidase 2 (Homo sapiens) (P04839 whole entry, looked up): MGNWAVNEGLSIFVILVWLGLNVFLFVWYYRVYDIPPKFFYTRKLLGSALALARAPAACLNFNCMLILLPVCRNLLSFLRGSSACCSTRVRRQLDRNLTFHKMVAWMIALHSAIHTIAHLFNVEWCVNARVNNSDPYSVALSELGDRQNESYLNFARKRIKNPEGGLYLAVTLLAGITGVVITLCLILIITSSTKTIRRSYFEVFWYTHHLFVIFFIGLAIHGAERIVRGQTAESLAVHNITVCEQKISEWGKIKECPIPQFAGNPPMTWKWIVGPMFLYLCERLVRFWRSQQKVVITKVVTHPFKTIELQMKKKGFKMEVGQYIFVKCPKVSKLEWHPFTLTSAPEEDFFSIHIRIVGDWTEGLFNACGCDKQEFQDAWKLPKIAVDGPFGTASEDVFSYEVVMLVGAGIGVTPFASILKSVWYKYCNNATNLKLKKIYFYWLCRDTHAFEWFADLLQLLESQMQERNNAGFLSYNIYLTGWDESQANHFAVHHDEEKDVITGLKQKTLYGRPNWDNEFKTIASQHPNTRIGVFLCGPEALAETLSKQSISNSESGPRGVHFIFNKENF

[9] = target: NADPH oxidase 4 (Homo sapiens) (UniProt Q9NPH5); test: compounds shifting NOX4 Amplex Red fluorescence – cell-based, HEK293-NOX4, tetracycline-induced, NOX inhibitor project, primary screen (AID 1160); conditions: HEK293-NOX4, Amplex Red H2O2 fluorescence, 45 min; higher = more signal, called active from +8 up or from −8 down
Chain of NADPH oxidase 4 (Homo sapiens) (Q9NPH5 whole entry, looked up): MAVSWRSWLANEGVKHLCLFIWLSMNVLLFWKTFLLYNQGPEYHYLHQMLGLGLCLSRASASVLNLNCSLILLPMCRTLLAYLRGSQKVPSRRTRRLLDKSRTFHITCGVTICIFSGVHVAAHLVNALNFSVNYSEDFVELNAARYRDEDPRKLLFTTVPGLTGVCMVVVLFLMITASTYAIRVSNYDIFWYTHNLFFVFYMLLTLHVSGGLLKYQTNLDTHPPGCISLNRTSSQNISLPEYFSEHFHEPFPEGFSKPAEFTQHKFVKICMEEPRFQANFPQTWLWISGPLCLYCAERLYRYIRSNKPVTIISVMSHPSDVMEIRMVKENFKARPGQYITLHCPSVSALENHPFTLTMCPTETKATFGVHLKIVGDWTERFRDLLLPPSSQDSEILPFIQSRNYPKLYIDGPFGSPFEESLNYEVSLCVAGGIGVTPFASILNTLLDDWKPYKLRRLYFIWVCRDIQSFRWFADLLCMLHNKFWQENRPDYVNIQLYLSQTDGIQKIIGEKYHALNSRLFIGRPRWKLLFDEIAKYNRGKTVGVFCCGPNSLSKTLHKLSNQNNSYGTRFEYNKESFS

[10] = target: NADPH oxidase 5 (Homo sapiens) (UniProt Q96PH1); test: compounds shifting NOX5 Amplex Red fluorescence – cell-based, HEK293-NOX5, NOX inhibitor project, primary screen (AID 1161); conditions: HEK293-NOX5, ionomycin, 45 min, higher = more signal
Chain of NADPH oxidase 5 (Homo sapiens) (Q96PH1 whole entry, looked up): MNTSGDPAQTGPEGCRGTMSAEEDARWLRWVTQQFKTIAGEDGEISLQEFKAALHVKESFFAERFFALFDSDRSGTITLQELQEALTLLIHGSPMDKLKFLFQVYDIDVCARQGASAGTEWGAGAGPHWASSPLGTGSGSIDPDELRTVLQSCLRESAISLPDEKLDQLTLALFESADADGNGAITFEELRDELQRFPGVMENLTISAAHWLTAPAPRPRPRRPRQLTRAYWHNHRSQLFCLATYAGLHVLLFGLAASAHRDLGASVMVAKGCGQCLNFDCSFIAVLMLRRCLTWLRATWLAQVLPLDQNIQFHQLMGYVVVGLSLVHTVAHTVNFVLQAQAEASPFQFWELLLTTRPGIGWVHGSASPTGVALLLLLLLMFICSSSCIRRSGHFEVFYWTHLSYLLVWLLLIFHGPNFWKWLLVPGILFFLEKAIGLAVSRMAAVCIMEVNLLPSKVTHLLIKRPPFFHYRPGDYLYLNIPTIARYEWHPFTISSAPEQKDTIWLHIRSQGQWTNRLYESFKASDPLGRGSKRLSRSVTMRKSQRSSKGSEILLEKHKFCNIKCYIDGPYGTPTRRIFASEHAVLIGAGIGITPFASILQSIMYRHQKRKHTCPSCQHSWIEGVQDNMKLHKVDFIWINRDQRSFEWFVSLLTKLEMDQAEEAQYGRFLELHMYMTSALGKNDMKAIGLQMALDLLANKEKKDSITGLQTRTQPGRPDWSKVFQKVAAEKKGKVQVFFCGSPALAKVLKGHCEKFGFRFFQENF

Compound | z-score [1] | composite z-score [2] | z-score [3] | z-score [4] | z-score [5] | z-score [6] | z-score [7] | z-score [8] | z-score [9] | z-score [10]
COC(=O)c1c(CC[C@@H](CO)NC(=O)N[C@H](Cn2cc(Cc3ccccc3)nn2)C(C)C)oc(C(C)=O)c1C(=O)OC | 0.618 (inactive) | -0.101 | 1.62 (inactive) | -0.452 (inactive) | 0.695 (inactive) | -0.177 (inactive) | 1.53 | -3.91 (inactive) | -1.31 (inactive) | 0.197
C=CCOC(=O)[C@H]1[C@@H]2C(=O)O[C@@H](c3ccccc3)[C@@H](c3ccccc3)N2[C@@H](c2ccc(OCCOC(=O)[C@H]3C[C@H]4C(=O)N5CCC[C@H]5C(=O)N4[C@H]3c3ccc(O)cc3)cc2)[C@]12C(=O)Nc1ccc(I)cc12 | 0.917 (inactive) | 1.99 | 0.234 (inactive) | -0.588 (inactive) | -1.27 (inactive) | -1.39 (inactive) | 0.555 | -1.32 (inactive) | -1.09 (inactive) | -0.351
COCCOC(=O)N1C(=O)[C@@]2(c3cc(C#CCNC(N)=O)ccc31)[C@H](C(=O)NC[C@H](O)c1ccccc1)[C@H]1C(=O)O[C@H](c3ccccc3)[C@H](c3ccccc3)N1[C@@H]2c1ccccc1OCCO | -0.119 (inactive) | 1.28 | 2.05 (inactive) | 0.35 (inactive) | 0.927 (inactive) | 0.317 (inactive) | 0.239 | 1.91 (inactive) | 1.63 (inactive) | -0.63
O=C(NCc1ccccc1)[C@@]1(Cc2ccccc2)N=C(c2ccc(OCCCO)cc2)O[C@H]1c1ccccc1 | 0.179 (inactive) | 0.609 | 13.5 (active) | 2.11 (inactive) | 1.5 (inactive) | 0.86 (inactive) | -0.0312 | -1.28 (inactive) | 0.98 (inactive) | 0.756
[N-]=[N+]=NCc1ccccc1[C@@H]1OC(c2ccc(OCCCO)cc2)=N[C@]1(CCS(=O)(=O)c1ccccc1)C(=O)NCCN1CCOCC1 | 0.36 (inactive) | 0.461 | 24 (active) | 6.42 (inactive) | 0.854 (inactive) | 0.763 (inactive) | -0.291 | 0.961 (inactive) | 1.92 (inactive) | 2.34
[N-]=[N+]=Nc1ccccc1C[C@@]1(C(=O)NCCN2CCOCC2)N=C(c2ccc(OCCCO)cc2)O[C@@H]1c1ccccc1 | 1.06 (inactive) | 0.234 | 28.8 (active) | 24.3 (active) | 2.41 (inactive) | 5.39 (inactive) | 0.368 | -0.57 (inactive) | 1.25 (inactive) | 0.589
[N-]=[N+]=NCc1ccccc1[C@@H]1OC(c2ccc(OCCCO)cc2)=N[C@]1(CCS(=O)(=O)c1ccccc1)C(=O)NCc1ccccc1 | -0.665 (inactive) | 1.43 | 16.4 (active) | 2.27 (inactive) | 1.75 (inactive) | 0.814 (inactive) | -0.0212 | -1.04 (inactive) | 0.0609 (inactive) | -0.898
Cc1ccc(S[C@]2(C(=O)NCCN3CCOCC3)CC(=O)N(Cc3ccccc3Cl)[C@@H]2c2ccc(CO)cc2)cc1 | 0.59 (inactive) | 0.0402 | 2.62 (inactive) | 0.43 (inactive) | 1.94 (inactive) | 0.524 (inactive) | 0.413 | -2.29 (inactive) | -1.85 (inactive) | -2.89
C=CCNC(=O)[C@@H]1[C@H]2C(=O)O[C@H](c3ccccc3)[C@H](c3ccccc3)N2[C@H](c2ccc(OCCO)cc2)[C@@]12C(=O)Nc1ccc(C#CCCO)cc12 | -0.41 (inactive) | 0.656 | 7.17 (inactive) | 2.11 (inactive) | 1.14 (inactive) | 0.812 (inactive) | -0.344 | 1.67 (inactive) | 0.442 (inactive) | 0.688
C[N+](C)(C)CCCC[C@@H]1NC(=O)[C@@H]2C[C@H](C(=O)NCCCCCN)[C@H](c3cccc(OCCO)c3)N2C1=O | -0.272 (inactive) | -0.0412 | 1.85 (inactive) | 0.508 (inactive) | 0.214 (inactive) | 0.129 (inactive) | -0.0726 | 0.79 (inactive) | 0.289 (inactive) | 1.54
O=C1O[C@@H](c2ccccc2)[C@@H](c2ccccc2)N2[C@@H](c3ccc(OCCO)cc3)[C@]3(C(=O)Nc4ccccc43)[C@@H](C(=O)NC[C@H](O)c3ccccc3)[C@H]12 | -0.29 (inactive) | -0.0491 | 6.58 (inactive) | 1.85 (inactive) | 0.539 (inactive) | 0.779 (inactive) | -0.29 | 1.62 (inactive) | 0.918 (inactive) | 0.81
CCCC[C@@H]1C[C@H]1[C@@H](NC(=O)c1ccco1)c1ccc(Cl)cc1 | -1.54 (inactive) | 0.485 | 4.34 (inactive) | 0.904 (inactive) | 0.365 (inactive) | 0.74 (inactive) | -0.321 | -1.72 (inactive) | -2.56 (inactive) | 0.0234
COC(=O)c1c(CC[C@@H](CO)NC(=O)N2CCC[C@H]2Cn2cc(-c3ccccn3)nn2)oc(C(C)=O)c1C(=O)OC | 1.04 (inactive) | -0.101 | 1.58 (inactive) | -0.448 (inactive) | -0.315 (inactive) | -0.741 (inactive) | 0.882 | -2.6 (inactive) | -1.44 (inactive) | -1.84
CC(C)C[C@@H]1NC(=O)[C@H]2C[C@@H](C(=O)NCCCCCCN)[C@@H](c3ccc(O)cc3)N2C1=O | -0.63 (inactive) | 0.51 | 1.9 (inactive) | 0.0643 (inactive) | -0.265 (inactive) | 0.3 (inactive) | -0.648 | 1.21 (inactive) | 1.05 (inactive) | 0.315
CCCCC=C[C@@H](NC(=O)Oc1cccc(C(F)(F)F)c1)c1ccccc1 | -2.63 (inactive) | 1.29 | 2.41 (inactive) | 0.278 (inactive) | 0.247 (inactive) | -1.17 (inactive) | 1.31 | -3.82 (inactive) | -3.48 (inactive) | -2.98
C#CCNC(=O)[C@H](Cc1ccccc1)NC(=O)CCC(=O)O | -0.077 (inactive) | -0.36 | -0.168 (inactive) | 0.748 (inactive) | -0.707 (inactive) | 0.0401 (inactive) | -0.665 | 0.658 (inactive) | -0.198 (inactive) | 0.0788
CCC(CC)C(O)C1C=CC2C(=O)N(C)C(=O)C2N1Nc1ccccc1 (stereo not given) | -0.39 (inactive) | 0.173 | 1.11 (inactive) | 1.09 (inactive) | 0.0973 (inactive) | 0.951 (inactive) | -0.835 | -1.73 (inactive) | -3.49 (inactive) | -3.77
C=CCOC(=O)[C@@H]1[C@H]2C(=O)O[C@H](c3ccccc3)[C@H](c3ccccc3)N2[C@H](c2ccc(OCCOC(=O)[C@@H]3C[C@@H]4C(=O)N[C@@H](CCCC[N+](C)(C)C)C(=O)N4[C@@H]3c3cccc(OCCO)c3)cc2)[C@@]12C(=O)Nc1ccc(I)cc12 | -0.537 (inactive) | 0.121 | 2.82 (inactive) | 2.58 (inactive) | 2.24 (inactive) | 1.01 (inactive) | -1.5 | 2.31 (inactive) | 0.862 (inactive) | 1.3
O=C1c2ccccc2[C@@]2(Cc3ccccc3N(CCN3CCOCC3)C2=O)[C@H](c2ccc(CO)cc2)N1Cc1ccccc1 | 1.04 (inactive) | -0.0479 | 0.884 (inactive) | -0.273 (inactive) | -0.378 (inactive) | 0.646 (inactive) | 0.215 | 0.0706 (inactive) | -0.582 (inactive) | -0.606
O=C1c2ccccc2[C@@]2(Cc3ccccc3N(CC(F)(F)F)C2=O)[C@H](c2ccc(CO)cc2)N1Cc1ccccc1Cl | 0.606 (inactive) | -0.677 | 0.902 (inactive) | 0.638 (inactive) | 0.955 (inactive) | 0.5 (inactive) | 0.258 | 0.0997 (inactive) | -0.991 (inactive) | -0.826
CCOC(=O)[C@H]1C/C=C/C[C@H](C(=O)OCC)C(=O)O[C@H]2[C@@H](OC)O[C@H](CO)[C@@H](OC(=O)Nc3cccc(F)c3)[C@@H]2OC1=O | 0.0021 (inactive) | 1.53 | 4.53 (inactive) | 1.81 (inactive) | -2.04 (inactive) | 1.61 (inactive) | -0.0707 | -2.12 (inactive) | -0.389 (inactive) | -1.22
CCCC[C@H]1OB(O)C[C@H]2C1=C(COc1ccccc1)C[C@H]1C(=O)N(C)C(=O)[C@H]12 | -0.882 (inactive) | -0.0989 | 1.31 (inactive) | -0.252 (inactive) | -0.761 (inactive) | 0.232 (inactive) | -0.149 | -0.405 (inactive) | 0.509 (inactive) | 0.224
O=C1OCCC/C=C\[C@H]2OC34C=CCN(Cn5nnc6ccccc65)C(=O)[C@H]3N(CCO)C(=O)[C@@H]4C12 (stereo not given in full) | 1.8 (inactive) | 0.16 | 1.55 (inactive) | 0.299 (inactive) | 0.292 (inactive) | 0.335 (inactive) | 1.64 | 1.41 (inactive) | 0.409 (inactive) | 1.92
CCCCc1cn(C[C@H](Cc2ccccc2)NC(=O)N[C@H](CO)CCc2oc(C(C)=O)c(C(=O)OC)c2C(=O)OC)nn1 | 0.135 (inactive) | 0.086 | 1.66 (inactive) | -0.983 (inactive) | 1.21 (inactive) | -0.496 (inactive) | 0.847 | -4.81 (inactive) | -2.87 (inactive) | -2.48
O=C1OCC=C[C@H]2OC34C=CCN(CCN5CCOCC5)C(=O)[C@H]3N(CCCO)C(=O)[C@@H]4[C@@H]12 (stereo not given in full) | 0.109 (inactive) | -0.147 | 0.64 (inactive) | -0.385 (inactive) | 1.27 (inactive) | -1.19 (inactive) | 1.08 | 0.812 (inactive) | -1.16 (inactive) | 0.375
